Assay outcomes as filed in PubChem BioAssay.
rTrxR1 inhibitor: blocks rat thioredoxin reductase 1; actives 1% (n = 390,000); recombinant rTrxR1, NADPH fluorescence consumption, selenite substrate; AID 588453; O89049; Potency, µM (series often up to 114 µM), for inactives: at the highest dose activity change, negative = inhibition, most hits filed as inhibitors; also: potency is read from the fitted curve at half-maximal effect; nearly all actives have a fitted effect of over 65% in size
Target sequence (O89049 whole entry, looked up): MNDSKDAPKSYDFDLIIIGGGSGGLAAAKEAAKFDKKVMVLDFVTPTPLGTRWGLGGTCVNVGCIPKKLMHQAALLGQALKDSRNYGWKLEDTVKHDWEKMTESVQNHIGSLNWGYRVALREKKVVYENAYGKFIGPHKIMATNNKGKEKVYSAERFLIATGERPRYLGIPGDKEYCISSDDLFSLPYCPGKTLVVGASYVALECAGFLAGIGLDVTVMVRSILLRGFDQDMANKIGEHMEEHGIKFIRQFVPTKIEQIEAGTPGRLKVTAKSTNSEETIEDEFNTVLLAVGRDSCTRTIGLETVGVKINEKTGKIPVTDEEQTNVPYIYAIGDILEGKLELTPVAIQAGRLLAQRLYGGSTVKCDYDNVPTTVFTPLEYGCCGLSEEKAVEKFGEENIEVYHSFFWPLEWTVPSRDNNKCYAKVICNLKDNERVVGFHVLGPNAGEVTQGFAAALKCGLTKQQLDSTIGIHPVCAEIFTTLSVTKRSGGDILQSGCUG
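Rat TrxR1 (90 nM in the dispensed reagent) was pre-reduced with 400 uM NADPH for 5 min at room temperature, then incubated with compound for 15 min. After 400 uM selenite was added, NADPH fluorescence (Ex 340/Em 450 nm) was followed for 8 min.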
GALK inhibitor: inhibitors of human galactokinase. Purified GALK, Kinase-Glo residual ATP luminescence. AID 1868. P51570. Potency, µM (doses to about 57.5 µM), for inactives: at the highest dose activity change, negative = inhibition, hits mostly inhibitors. actives 0.007% (n = 270,000); also: potency is read from the fitted curve at half-maximal effect
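Kinase-Glo Plus luminescence measured ATP left after a 1 h room-temperature reaction. The reaction used 5 nM GALK, 100 uM galactose and 35 uM ATP at pH 8.0 (20 mM HEPES, 5 mM MgCl2, 60 mM NaCl, 1 mM DTT, 0.01% BSA).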
Coupling enz: counter-screen for Giardia aldolase inhibitors: coupling enzyme system; coupling enzyme system counterscreen, AmpLite Red fluorescence; activity change, negative = inhibition, % at 58.2 µM, hits read low; actives 0.67% (n = 290,000); in the data active = activity change below about -30%
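First, compound is pin-transferred into glyceraldehyde-3-phosphate coupling-enzyme reagent at 57.5 uM final and held 10 min at RT. Next, substrate, coupling system and AmpLite Red are added. After 20 min RT, fluorescence (525/598 nm) is read.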
RORgamma inh: blocks mouse ROR gamma transcriptional activity | Drosophila S2 Gal4-RORgamma UAS-luciferase reporter, 20 h | Potency, µM (doses to about 53.6 µM), for inactives: at the highest dose activity change, negative = inhibition, hits mostly inhibitors | actives 5.4% (n = 310,000) | AID 2551; also: potency is read from the fitted curve at half-maximal effect; nearly all actives have a fitted effect of over 60% in size
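Luminescence from a UAS-regulated Photinus luciferase reporter in stably transfected Drosophila Schneider cells is measured; decreased signal marks ROR gamma inhibition. Fusion expression is induced by 700 uM copper sulfate for 20 hr.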
VP16 counter: inhibits Gal4-VP16 luciferase reporter, ROR gamma counter-screen | Potency, µM (doses to about 53.6 µM), without a hit: top-dose activity, negative = inhibition, usual class: inhibitors | actives 3.5% (n = 310,000) | Drosophila S2 Gal4-VP16 UAS-luciferase, luminescence, 20 h;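 also: Gal4-VP16 expression switched on by copper sulfate through the metallothionein promoter; potency is read from the fitted curve at half-maximal effect; nearly all actives have a fitted effect of over 50% in size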
TrxR1 substrate: substrates of rat thioredoxin reductase 1; O89049; purified TrxR1 substrate turnover, NADPH consumption readout; Potency, µM (doses to about 114 µM), for the others: top-dose activity change, negative = substrate turnover; actives 0.01% (n = 390,000); also: potency is read from the fitted curve at half-maximal effect; nearly all actives have a fitted effect of over 50% in size
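Rat TrxR1, dispensed at 90 nM, was prereduced with 400 uM NADPH (final) for 5 min at ~22 deg C, then incubated with compound 15 min before 400 uM selenite. A first-read NADPH fluorescence drop versus no-compound background flagged substrates.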
Starred values were filed as active, the others as inactive; i = inactive; u = inconclusive; x = no result given; ! = not confirmed by another sample; [ ] = dose if it differs, or a comment. Most compounds without a hit are left out; they make up all but 5.9% or so of the library. Unless noted, calls follow the shape of the dose curve; as a rule, active = well fitted curve in the direction sought with a large enough effect; inconclusive = small, poorly fitted or top-dose-only effect, or another doubt; inactive = no such curve, though single readings can be large; an effect the other way counts as inactive or inconclusive. % is scaled to controls: 0 for no effect and ±100 for the full control effect.

SMILES | rTrxR1 inhibitor | GALK inhibitor | Coupling enz | RORgamma inh | VP16 counter | TrxR1 substrate
O=S(=O)(O)c1cc(I)c(O)c2ncccc12 | x | x | x | u | -1% | x
O=C1CCN(C(=O)c2cccs2)c2ccccc21 | 5% | x | 5 | -12% | 3% | -4%
O=C(/C=C\Nc1ccccc1Br)c1ccc2c(c1)OCO2 | 26%[57.1 µM] | 1% | -4 | 5µM* | u | -13%
CCc1nn(-c2ccccc2)c2nc(-c3ccccc3OC)c3cc(OC)c(OC)cc3c12 | -7% | x | x | x | x | 34%
CCOc1ccc(/C=N/NC(=O)c2ccccc2NC(=O)c2ccc(OC)cc2)cc1 | 16% | 2% | 2 | 7.1µM* | 7.1µM* | 16%
COc1ccccc1C(=O)NCCOc1ccc(C(C)(C)C)cc1 | 16% | -1% | 0 | u | u | 1%
CC(=O)/C=C1\C(=O)N(C)c2ccccc21 | 30µM* | x | x | x | x | 20%[57.1 µM]
Cc1nc(C)n(CCNC(=O)c2ccco2)n1 | 38%[2.29 µM] | 3% | 1 | -11% | -10% | 7%
O=C(Nc1ccccc1N1CCCCC1)C1CCN(C(=O)c2ccc(Cl)cc2)CC1 | 6% | x | x | x | x | -7%
COc1cc(NS(=O)(=O)c2ccc(OC)c(C)c2C)c(OC)cc1Cl | 9% | -1% | -11 | u | 6.3µM* | -1%
COc1cccc(NC(=S)N2CCN(S(C)(=O)=O)CC2)c1 | 6% | -4% | x | 13% | 11% | 3%
O=C(NCCn1cc(SCc2ccc(F)cc2)c2ccccc21)c1c(F)cccc1F | 6% | x | -39* | 68% | u | -4%
COc1cccc(NC(=S)N(CCCN2CCOCC2)C(C)c2cc3ccccc3o2)c1 (stereo unspecified) | 10% | -2% | 0 | 11µM* | u | -5%
COc1ccc(Oc2nc(-c3ccccn3)nc3ccccc23)cc1 | -4%[57.1 µM] | 0% | -1 | 0.4µM* | 2.5µM* | -4%
COc1cc(C(=O)Cc2nc3ccccc3n2C)cc(OC)c1OC | 24% | -6% | 2 | 6.3µM* | 13µM* | 6%
O=C(N/N=C/c1ccc(-c2cccc(C(F)(F)F)c2)o1)c1ccccc1Br | -14% | -3% | -2 | 11µM* | -91% | -5%
Cc1ccc(NC(=S)NCc2ccccc2)cc1[N+](=O)[O-] | -23% | 0% | 0 | u | u | -9%
COCCN(CCOC)S(=O)(=O)c1ccc(C(=O)Nc2ccncc2)cc1 | 4% | 1% | 4 | 20% | 1% | -3%
Cc1nc2ccccc2n1-c1ccccc1 | 5% | 5% | -2 | 0% | -12% | -3%
CCCC(=O)NC(c1ccc2c(c1)OCO2)c1cc(Cl)c2cccnc2c1O (stereo unspecified) | 1% | x | 0 | 1.4µM* | 1.3µM* | -8%
COc1cc(/C=N/NC(=S)NC2CC3CC2C2C=CCC32)ccc1O (stereo unspecified) | 14%[11.4 µM] | x | 0 | 1.6µM* | 4.5µM* | 9%[57.1 µM]
CCc1cc2c(=O)c(-c3ccc4c(c3)OCCO4)c(C)oc2cc1OS(C)(=O)=O | 10% | 0% | 3 | -4% | 20µM* | -7%
CCNC(=S)Nc1cc2oc3ccccc3c2cc1OC | -5% | -2% | x | 21% | 14% | 16%
COCCCNC(=O)c1ccc2c(=O)n(Cc3ccc(Cl)cc3)c(=S)[nH]c2c1 | 19% | 1% | 1 | 18µM* | u | 8%
C/C(=N\N=C1/NC(=O)C(C)S1)c1ccco1 (stereo unspecified) | 1%[57.1 µM] | 0% | 2 | 11µM* | -18% | -10%
SMILES | rTrxR1 inhibitor | GALK inhibitor | Coupling enz | RORgamma inh | VP16 counter | TrxR1 substrate
O=[N+]([O-])c1cccc(/C=C/c2ccccc2)c1 | 11% | x | x | x | x | 6%
O=C(CC1SC(=O)N(c2ccccc2)C1=O)Nc1ccc(Cl)cc1 (stereo unspecified) | -13%[57.1 µM] | 3% | 2 | 16µM* | -6% | 4%[57.1 µM]
CNC(=S)N/N=C/c1ccco1 | u | -1% | -3 | 2.5µM* | 5.6µM* | -10%
COCCNc1nc(-c2cc3ccccc3o2)cs1 | -2% | -1% | -2 | 8%[10 µM] | -8% | -4%
CN(C)CCCN(Cc1ccccc1)C(=S)NCc1ccccc1 | 17% | -2% | 1 | 8% | 3% | 1%
CNC(=S)N/N=C/c1ccc(OCC(=O)Nc2c(C)cc(C)cc2C)c(OC)c1 | u | 1% | 3 | 14µM* | 13µM* | -1%
Cc1cc(NC(=O)c2ccccc2F)on1 | 6% | x | -1 | -21% | -8% | 1%
COc1cc(/C=N/NC(=O)c2cccc(NC(=O)c3ccccc3)c2)ccc1O | 0%[57.1 µM] | 0% | 1 | u | 12% | 0%[57.1 µM]
CCN(CC)C(=S)Nc1ccc(OC)cc1 | -9% | 1% | 5 | -34% | 3% | -4%
Cc1cc(Br)ccc1NC(=O)CN(C)C(=O)c1cc([N+](=O)[O-])ccc1N1CCOCC1 | -7% | x | x | x | x | -11%
O=C(NC(=S)N1CCN(c2ccc(C(F)(F)F)cc2[N+](=O)[O-])CC1)c1cccs1 | -24% | 0% | -3 | 0.11µM* | u | -9%
Fc1ccc(-c2csc3ncnc(Cl)c23)cc1 | 4% | -1% | 1 | u | u | -1%
Cc1ccccc1CN1CCN(C(=O)c2ccc(S(=O)(=O)NCc3ccco3)cc2)CC1 | -7% | x | x | x | x | 1%
COCCCNc1nc(=S)[nH]c2cc(OC)c(OC)cc12 | -21% | -1% | 3 | u | 3% | -1%
CCOC(=O)C1CCCN(C(=O)Cn2ncc3c(C)n(Cc4ccccc4F)c(C)c3c2=O)C1 (stereo unspecified) | -14% | x | x | x | x | -2%
Brc1ccc(N=Nc2ccc3ccccc3n2)cc1 | 18% | 15% | 3 | 0.11µM* | 0.45µM* | 5%[57.1 µM]
Cc1ccc(-n2c(Cn3c(C)nc4ccccc43)n[nH]c2=S)cc1 | 0% | -3% | 1 | u | -13% | -1%
Cc1cc[n+](C2=C([O-])c3ccccc3C(=O)/C2=N\S(=O)(=O)c2cccs2)cc1C | 27% | 2% | -63* | 16µM* | 11µM* | -4%
O=C(N/N=C/C=C/c1ccc([N+](=O)[O-])cc1)C1COc2ccccc2O1 (stereo unspecified) | 13%[57.1 µM] | -3% | 1 | 10µM* | 11µM* | 3%[57.1 µM]
